Screening data: PubChem BioAssay, several laboratories
GalR3 antagonist: GalR3 antagonists in HEK293 cells, primary screen, cell-based, fluorescence readout. Galanin receptor type 3 (Homo sapiens), O60755. HEK293 GalR3-CNG cAMP membrane potential fluorescence; galR3 body fused to GalR1 C-terminus. inhibition, % at 3 µM. 0.44% of 360,000 active. AID 651719, 2012;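 active means inhibition above the screen-wide average plus 3 SD, cut at about 13% in these data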;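 further: forskolin and galanin both at EC90 stimulate the cells; cAMP rise reported by CNG channel membrane potential dye signal; 0% = forskolin plus galanin with DMSO and 100% = forskolin alone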
Target sequence (O60755 1-299 limits assumed): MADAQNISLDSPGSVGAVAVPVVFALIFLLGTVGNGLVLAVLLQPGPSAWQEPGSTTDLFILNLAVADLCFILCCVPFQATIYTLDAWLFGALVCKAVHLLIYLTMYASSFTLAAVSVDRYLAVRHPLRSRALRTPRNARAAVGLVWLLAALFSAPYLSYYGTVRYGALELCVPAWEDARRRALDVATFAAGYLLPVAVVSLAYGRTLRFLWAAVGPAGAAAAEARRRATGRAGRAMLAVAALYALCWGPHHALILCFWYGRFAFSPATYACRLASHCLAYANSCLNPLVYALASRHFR
FXN GAA850 act: FXN promoter activators, primary screen, cell-based, luciferase luminescence, HEK293 lucGAA850 | HEK293 lucGAA850 FXN promoter luciferase reporter, 24 h; percent of 10 µM SAHA response | activation, % at 6 µM | 0.56% of 360,000 active;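 active means activation above the average of all compounds screened plus 3 SD, cutoff fixed separately per campaign, cut at about 7.5% in these data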;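 further: 0% = DMSO wells and 100% = 10 µM SAHA wells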
SMARCA2 act: SMARCA2 (BRM) function activators, primary screen, cell-based, luminescence, high throughput; activation, % at 9.1 µM; MG213 cells, MMTV-luciferase reporter, dexamethasone, overnight; 1% of 370,000 active; in the data active means activation above about 7.8%;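 further: 0% = vehicle wells and 100% = reference activator wells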
Cardio protect: cardioprotection against H2O2-induced cell death, primary screen, uHTS, H9c2 cells, ATPLite luminescence. H9c2 cardiomyocytes, H2O2 injury protection, 2 h. protection from H2O2 cell death, % at 20 µM. 0.63% of 360,000 active. AID 588492, 2011;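 active means compounds giving at least 50% protection of heart cells from peroxide-induced death in the single-dose screen, raw or plate-pattern-corrected value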;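 further: 0% = DMSO wells with peroxide and 100% = DMSO wells without peroxide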
Gli-Sufu block: Gli-Sufu pathway antagonists, primary screen, luciferase luminescence, Sufu-KO-LIGHT cells, uHTS | Sufu-KO-LIGHT fibroblasts, Gli luciferase reporter luminescence | inhibition, % at 5 µM | 0.74% of 340,000 active;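 active means inhibition above about 55%, limit read from the data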;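 further: 0% = DMSO-treated cells and 100% = wells with medium but no cells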
NR2F2 inh: NR2F2 transcriptional activity inhibitors, primary screen, cell-based, luciferase reporter, HEK293T, luminescence. COUP transcription factor 2 (Homo sapiens), P24468. HEK293T NGFI-A luciferase reporter. inhibition, % at 8.6 µM. 0.7% of 370,000 active;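 active means inhibition above a per-plate cutoff, mean inhibition of test wells between control levels plus 3 SD, cut at about 38% in these data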;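 further: cells cotransfected with COUP-TFII expression vector driving the NGFI-A reporter; 0% = median of COUP-TF2 test wells and 100% = reporter-only cells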
SMARCA2 conf: SMARCA2 (BRM) function activators, confirmation, cell-based, luminescence, triplicate; 30% of 3,500 active; AID 652260, 2013; activation, % at 9.1 µM; MG213 cells, MMTV-luciferase with dexamethasone, overnight; MG213 cells expressing E1A, Rb sequestered; DMSO wells 0%, reference activator 100%; shares compounds with SMARCA2 act;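 active means activation above its plate's cutoff, the mean activation of tested wells plus 3 SD, cut at about 7.9% in these data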
VP16 Luc act: GAL4-VP16 luciferase reporter activation, counter-screen for SMARCA2 (BRM) activator project, cell-based, pG5luc, luminescence, high throughput | shares compounds with SMARCA2 act | activation, % at 9.1 µM | HEK293 GAL4-VP16 pG5luc reporter; scaled: DMSO wells 0%, SAHA wells 100% | AID 686939, 2013 | 41% of 3,500 active;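 active means activation above the solvent-only control well mean plus 3 SD, averaged across control plates, cut at about 5.2% in these data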
Starred values were filed as active, the others as inactive. A selection: hits, their analogues and other compounds. The true share with any hit is near 3.4%.

What do the screens show for `COCCn1c(Cc2ccccc2)nnc1SCc1ccc([N+](=O)[O-])cc1`?
GalR3 antagonist: -5; FXN GAA850 act: 2; SMARCA2 act: 0; Cardio protect: -1; Gli-Sufu block: -15; NR2F2 inh: 12

Results for O=C1Nc2ccccc2S/C1=C/c1cccs1 ?
GalR3 antagonist: 0; FXN GAA850 act: 5; SMARCA2 act: 10*; Cardio protect: 1; Gli-Sufu block: 24; NR2F2 inh: -27; SMARCA2 conf: 5; VP16 Luc act: 1

What do the screens show for `COc1ccc(NC(=O)[C@@H]2CCCN2S(=O)(=O)c2cccc3cccnc23)cc1`?
GalR3 antagonist: -4; FXN GAA850 act: 0; SMARCA2 act: 1; Cardio protect: -2; Gli-Sufu block: 13; NR2F2 inh: 2

What do the screens show for `CCc1nnc(NC(=O)/C=C/c2ccco2)s1`?
GalR3 antagonist: -3; FXN GAA850 act: 0; SMARCA2 act: 5; Cardio protect: 11; Gli-Sufu block: -30; NR2F2 inh: -30

How did O=C(Nc1ccc(NS(=O)(=O)c2ccccc2)cc1)c1ccc(Cl)cc1 do in these assays?
GalR3 antagonist: 0; FXN GAA850 act: 2; SMARCA2 act: -2; Cardio protect: -3; Gli-Sufu block: 4; NR2F2 inh: -13

How did CCCCc1ncc(CN2CCC(CC3CCCCO3)(C(=O)OCC)CC2)[nH]1 (centres undefined) do in these assays?
GalR3 antagonist: -7; FXN GAA850 act: 0; SMARCA2 act: -2; Cardio protect: -4; Gli-Sufu block: 29; NR2F2 inh: 7

Results for COc1ccccc1C(=O)C1CCCN(C(=O)c2cc(CC(C)C)nc(C)n2)C1 (centres undefined) ?
GalR3 antagonist: -1; FXN GAA850 act: 2; SMARCA2 act: 2; Cardio protect: 8; Gli-Sufu block: -13; NR2F2 inh: -5

How did CCc1ccc(NC(=O)CCCn2nc(CC)n3c(cc4occc43)c2=O)cc1 do in these assays?
GalR3 antagonist: -8; FXN GAA850 act: 1; SMARCA2 act: 9.6*; Cardio protect: -4; Gli-Sufu block: 10; NR2F2 inh: -13; SMARCA2 conf: 3; VP16 Luc act: 0

What do the screens show for `N=c1n(CCN2CCCC2)c2ccccc2n1CC(O)c1ccc(Cl)c(Cl)c1` (centres undefined)?
GalR3 antagonist: -9; FXN GAA850 act: -4; SMARCA2 act: 14*; Cardio protect: 0; Gli-Sufu block: 25; NR2F2 inh: -22; SMARCA2 conf: -10; VP16 Luc act: 2

What do the screens show for `Cc1ccc(NC(=O)CSc2nccn2Cc2ccco2)c(C)c1`?
GalR3 antagonist: -2; FXN GAA850 act: 3; SMARCA2 act: 11*; Cardio protect: -9; Gli-Sufu block: -73; NR2F2 inh: -44; SMARCA2 conf: 9.9*; VP16 Luc act: 6.5*

How did Cc1ccc(S(=O)(=O)Nc2c3ccccc3nc(=O)n2-c2ccccc2)cc1 do in these assays?
GalR3 antagonist: -6; FXN GAA850 act: 1; SMARCA2 act: 0; Cardio protect: 0; Gli-Sufu block: 12; NR2F2 inh: -4

How did Cc1cccc(C(=O)N[C@@H]2CC[C@@]34CCCN3C(=O)CCC[C@H]4[C@H]2C)c1 do in these assays?
NR2F2 inh: -11

How did COC(=O)CN(Cc1cn(Cc2ccccc2)nn1)S(=O)(=O)c1ccccc1Br do in these assays?
SMARCA2 act: -2; NR2F2 inh: -6

How did CCc1ccc(S(=O)(=O)NCCc2cn3cccc(C)c3n2)s1 do in these assays?
GalR3 antagonist: 5; FXN GAA850 act: 3; SMARCA2 act: 8.1*; Cardio protect: -4; Gli-Sufu block: 3; NR2F2 inh: -19; SMARCA2 conf: 0; VP16 Luc act: 0

What do the screens show for `N#Cc1c(/N=C/N2CCOCC2)sc2c1CCCCC2`?
GalR3 antagonist: -3; FXN GAA850 act: 1; SMARCA2 act: 18*; Cardio protect: -7; Gli-Sufu block: -95; NR2F2 inh: -39; SMARCA2 conf: 7; VP16 Luc act: 12*

What do the screens show for `CCOC(=O)N1CCC(Nc2ccc(N3C(=O)C4CCCCC4C3=O)cc2[N+](=O)[O-])CC1` (centres undefined)?
GalR3 antagonist: -4; FXN GAA850 act: 2; SMARCA2 act: -1; Cardio protect: -1; Gli-Sufu block: -37; NR2F2 inh: 3

What do the screens show for `O=C(COC(=O)c1ccc(Cl)c(S(=O)(=O)N2CCCC2)c1)NC1CCCCC1`?
GalR3 antagonist: 2; FXN GAA850 act: 0; SMARCA2 act: -2; Cardio protect: -5; Gli-Sufu block: 3; NR2F2 inh: -10

What do the screens show for `CC(C)OP(=O)(OC(C)C)C(Nc1ccccc1)c1ccc2c(c1)OCO2` (centres undefined)?
GalR3 antagonist: -1; FXN GAA850 act: -2; SMARCA2 act: -2; Cardio protect: 23; Gli-Sufu block: 0; NR2F2 inh: 12

How did Cc1ccc(NC(=O)CSCC(=O)NNC(=O)c2nn(C)c(=O)c3ccccc23)cc1 do in these assays?
GalR3 antagonist: -6; FXN GAA850 act: 0; SMARCA2 act: -1; Cardio protect: 1; Gli-Sufu block: 1; NR2F2 inh: 15

Results for Cc1cccc(CN2C(=O)/C(=C\c3ccc(C(=O)NCCCN4CCN(C)CC4)cc3)Oc3ccccc32)c1 ?
GalR3 antagonist: 0; FXN GAA850 act: 2; SMARCA2 act: 8.5*; Cardio protect: -14; NR2F2 inh: 19; SMARCA2 conf: 12*; VP16 Luc act: -1

Results for CC(=O)c1ccc(NC(=O)c2ccn[nH]2)cc1 ?
GalR3 antagonist: -5; FXN GAA850 act: 4; SMARCA2 act: 8.2*; Cardio protect: -10; Gli-Sufu block: -50; NR2F2 inh: -49; SMARCA2 conf: 8.0*; VP16 Luc act: 8.0*

What do the screens show for `CCC(C(=O)NCc1ccc(F)cc1)N(Cc1ccco1)C(=O)c1snc(C(N)=O)c1N` (centres undefined)?
GalR3 antagonist: -1; FXN GAA850 act: 0; SMARCA2 act: 0; Cardio protect: 1; Gli-Sufu block: 4; NR2F2 inh: 1

What do the screens show for `Cc1occc1C(=O)NNC(=O)C1CC1`?
GalR3 antagonist: 2; FXN GAA850 act: -1; SMARCA2 act: 9.5*; Cardio protect: -5; Gli-Sufu block: -5; NR2F2 inh: -10; SMARCA2 conf: 6; VP16 Luc act: 1
